Assay [1] deals with Plasmodium falciparum Sir2 (PF13_0152, Sir2A). In words: pfSir2 binders on small-molecule microarrays, primary screen, biochemical, small-molecule microarray, 635 nm fluorescence (AID 1098).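 Note: score merges spot fluorescence intensity with its signal-to-noise ratio.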 Conditions: small-molecule microarray binding, fluorescence 635 nm; higher = more signal.
The nature of assay [2]: small-molecule microarray binders of probe aDKK1, primary screen, biochemical, biotinylated probe, 635/667 nm fluorescence (AID 1099).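 Note: score merges 667nm spot fluorescence with signal to noise across triplicate slides; reference of the scale not given here.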 Conditions: higher = more signal.
Assay [3] is described as follows: small-molecule microarray binders of probe aCHRDL2, primary screen, biochemical, biotinylated probe, 635/667 nm fluorescence (AID 1100). Conditions: higher = more signal.
Assay [4] can be described thus: splicing luciferase reporter signal modulators, primary screen, spliceosome inhibition project, cell-based, HEK293, splice +/- reporter (AID 1101).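 Note: HEK293 cells carrying a splicing-competent luciferase reporter gene; test concentration not given here.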 Conditions: luminescence, 24 h, higher = more signal, called active from +8 up or from −8 down. On the technique in general: Reporter assays use an easily measured gene product as a stand-in for the process of interest.
Assay [5] concerns the target Fibroblast growth factor 10 (Homo sapiens) (UniProt O15520). In words: FGF10 binders on small-molecule microarrays, primary screen, biochemical, small-molecule microarray, 635 nm fluorescence (AID 1102). Conditions: FGF10 binding, fluorescence 635 nm, higher = more signal.
Assay [6] has as its system glycogen synthase kinase-3 (GSK3A per assay name; protocol says GSK3B). In words: GSK3 binders on small-molecule microarrays, primary screen, biochemical, small-molecule microarray, 635 nm fluorescence, GSK3A (AID 1103). Note: the record names both GSK3A and GSK3B. Conditions: small-molecule microarray binding, fluorescence 635 nm; higher = more signal.
Assay [7] deals with Epidermal growth factor receptor (Homo sapiens) (UniProt P00533). In words: EGFR binders on small-molecule microarrays, primary screen, biochemical, small-molecule microarray, 635 nm fluorescence (AID 1104).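 Note: score merges 667 nm emission intensity with spot signal to noise over triplicate slides.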 The conditions noted are these: EGFR binding, higher = more signal.
Assay [8] deals with Follistatin-related protein 3 (Homo sapiens) (UniProt O95633). In words: FSTL3 binders on small-molecule microarrays, primary screen, biochemical, small-molecule microarray, 635 nm fluorescence (AID 1105).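 Note: score merges emission near 667 nm and signal to noise per printed spot across three slides.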 The conditions noted are these: FSTL3 binding, higher = more signal.
For assay [9], the target named is Dickkopf-related protein 1 (Homo sapiens) (UniProt O94907). In words: DKK1 binders on small-molecule microarrays, primary screen, biochemical, small-molecule microarray, 635 nm fluorescence scan (AID 1106).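 Note: score merges emission near 667 nm with signal to noise over three replicate slides.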 Conditions: DKK1 binding, higher = more signal.
Assay [10] concerns Inhibin beta A chain (activin A). In words: INHBA (activin A) binders on microarrays, primary screen, biochemical, small-molecule microarray, 635 nm fluorescence scan (AID 1107).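 Note: mouse activin A protein probed at 4.33 µg/mL on printed slides; score merges bound-protein fluorescence near 667 nm with spot signal-to-noise.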 Conditions: small-molecule microarray binding, higher = more signal.

SMILES strings stand for the structures. Calls of active or inactive are those of the source.

Chain of Dickkopf-related protein 1 (Homo sapiens) (O94907 whole entry, looked up): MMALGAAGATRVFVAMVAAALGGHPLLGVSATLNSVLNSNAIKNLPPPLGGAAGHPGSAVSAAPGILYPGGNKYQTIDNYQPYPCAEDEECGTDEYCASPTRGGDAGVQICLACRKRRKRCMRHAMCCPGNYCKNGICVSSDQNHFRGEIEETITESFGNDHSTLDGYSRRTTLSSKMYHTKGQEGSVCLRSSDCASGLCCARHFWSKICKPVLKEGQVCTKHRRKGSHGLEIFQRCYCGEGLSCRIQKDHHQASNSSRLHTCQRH
Chain of Epidermal growth factor receptor (Homo sapiens) (P00533 whole entry, looked up): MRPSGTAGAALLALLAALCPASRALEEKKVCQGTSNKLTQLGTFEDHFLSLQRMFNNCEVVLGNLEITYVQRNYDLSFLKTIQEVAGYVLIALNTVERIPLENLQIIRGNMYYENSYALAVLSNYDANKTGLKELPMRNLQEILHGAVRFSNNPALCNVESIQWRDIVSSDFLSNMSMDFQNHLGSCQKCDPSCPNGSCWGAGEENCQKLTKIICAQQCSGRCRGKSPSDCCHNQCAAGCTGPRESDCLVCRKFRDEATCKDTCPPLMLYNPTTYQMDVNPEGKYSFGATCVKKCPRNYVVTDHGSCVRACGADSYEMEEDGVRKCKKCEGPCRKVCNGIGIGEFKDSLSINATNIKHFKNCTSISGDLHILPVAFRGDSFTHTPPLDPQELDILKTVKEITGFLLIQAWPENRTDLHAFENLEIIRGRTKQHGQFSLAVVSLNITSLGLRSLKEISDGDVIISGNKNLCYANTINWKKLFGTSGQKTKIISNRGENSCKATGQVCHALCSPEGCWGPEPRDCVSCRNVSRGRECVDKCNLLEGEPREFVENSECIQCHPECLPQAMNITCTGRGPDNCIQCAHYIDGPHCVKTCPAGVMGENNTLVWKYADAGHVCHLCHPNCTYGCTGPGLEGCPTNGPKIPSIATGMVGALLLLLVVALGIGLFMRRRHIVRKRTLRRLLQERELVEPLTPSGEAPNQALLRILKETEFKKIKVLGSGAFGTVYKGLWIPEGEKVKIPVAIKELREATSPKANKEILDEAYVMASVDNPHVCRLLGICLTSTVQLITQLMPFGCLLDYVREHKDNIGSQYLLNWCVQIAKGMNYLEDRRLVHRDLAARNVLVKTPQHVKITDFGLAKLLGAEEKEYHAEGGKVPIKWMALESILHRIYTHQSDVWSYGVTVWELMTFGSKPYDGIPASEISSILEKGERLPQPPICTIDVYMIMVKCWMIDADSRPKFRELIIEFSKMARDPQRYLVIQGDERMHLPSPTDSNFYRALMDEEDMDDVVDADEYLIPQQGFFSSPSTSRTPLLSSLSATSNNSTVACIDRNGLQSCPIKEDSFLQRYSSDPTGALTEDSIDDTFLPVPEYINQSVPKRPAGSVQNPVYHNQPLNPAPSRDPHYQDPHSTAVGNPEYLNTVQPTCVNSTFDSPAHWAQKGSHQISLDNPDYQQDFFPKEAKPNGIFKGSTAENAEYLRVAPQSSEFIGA
Chain of Follistatin-related protein 3 (Homo sapiens) (O95633 whole entry, looked up): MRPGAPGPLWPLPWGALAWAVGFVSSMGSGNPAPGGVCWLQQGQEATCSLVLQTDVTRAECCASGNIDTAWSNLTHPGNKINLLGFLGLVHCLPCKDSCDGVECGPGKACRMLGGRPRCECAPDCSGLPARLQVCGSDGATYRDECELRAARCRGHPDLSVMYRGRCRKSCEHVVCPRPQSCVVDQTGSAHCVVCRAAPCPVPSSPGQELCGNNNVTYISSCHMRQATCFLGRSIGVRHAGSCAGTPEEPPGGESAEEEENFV
Chain of Fibroblast growth factor 10 (Homo sapiens) (O15520 whole entry, looked up): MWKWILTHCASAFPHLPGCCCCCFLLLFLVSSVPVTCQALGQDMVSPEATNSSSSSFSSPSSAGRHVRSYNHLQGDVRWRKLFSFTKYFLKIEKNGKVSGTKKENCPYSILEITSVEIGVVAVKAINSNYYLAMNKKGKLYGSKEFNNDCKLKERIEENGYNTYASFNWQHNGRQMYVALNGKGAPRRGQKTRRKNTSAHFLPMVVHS

For the molecule `CC(C)N1C(=O)C[C@@](C(=O)NCC(F)(F)F)(c2ccc([N+](=O)[O-])cc2)[C@H]1c1ccc(CO)cc1`, the composite z-score is 1.42 in assay [1]; -0.186 in assay [2]; 0.52 in assay [3]; -0.244 in [5]; 0.0211 in assay [6]; -0.399 in assay [7]. Moreover, the figures for the composite z-score in assay [8], in assay [9] and in assay [10] were -0.241, -0.272 and 0.5, respectively. Further, in assay [4], the z-score is -0.259 (inactive).
For the molecule `NC(=O)NCC#Cc1ccc2c(c1)[C@]1(C(=O)N2)[C@H](c2ccc(O)cc2)N2[C@H](c3ccccc3)[C@H](c3ccccc3)OC(=O)[C@H]2[C@@H]1C(=O)O`, the composite z-score in [1] is -0.0693; in [2] it was -0.173; in assay [3], 0.617; in assay [5], -0.114; in assay [6] it was -0.928; in [7], -0.683. Also, the composite z-score is -0.966 in [8], -1.22 in assay [9] and -0.203 in [10]. In assay [4], the z-score was 0.307 (inactive).
For `C=CCNC(=O)[C@H]1[C@@H]2C(=O)O[C@@H](c3ccccc3)[C@@H](c3ccccc3)N2[C@@H](c2ccccc2OCCO)[C@]12C(=O)Nc1ccc(C#CCC(C(=O)OC)C(=O)OC)cc12`, the composite z-score stood at 0.797 in assay [1]; 0.309 in assay [2]; 0.973 in [3]; 1.26 in [5]; 1.33 in [6]; 1.15 in assay [7]. In addition, the composite z-score in assay [8] was 1.37; in [9], 1.23; in assay [10], 0.568. In addition, the z-score in assay [4] was -2.39 (inactive).
In the case of `COCCOC(=O)N1C(=O)[C@@]2(c3cc(C#CCNC(N)=O)ccc31)[C@H](C(=O)N1CCN(c3ncccn3)CC1)[C@H]1C(=O)O[C@H](c3ccccc3)[C@H](c3ccccc3)N1[C@@H]2c1ccc(OCCO)cc1`, the composite z-score in assay [1] was 1.08; in [2], 0.223; in assay [3], 0.329; in assay [5], 1.01; in [6], -0.0506; in assay [7], 0.498. Also, the composite z-score in assay [8] came out at 1.37; in assay [9], 0.204; in assay [10] it was 0.63. Besides, the z-score in assay [4] was -0.729 (inactive).
Take `O=C1O[C@@H](c2ccccc2)[C@@H](c2ccccc2)N2[C@@H](c3ccccc3OCCO)[C@]3(C(=O)Nc4ccc(C#CC5=CCCCC5)cc43)[C@@H](C(=O)N3CCCCCCC3)[C@H]12`: the composite z-score in assay [1] came out at 2.01; in [2] it was 2.94; in assay [3] it was 1.63; in assay [5], 1.54; in assay [6] it was 1.39; in [7] it was 1.81. Moreover, the composite z-score in assay [8] came out at 1.75; in assay [9], 2.56; in assay [10], 1.8. For the same molecule, the z-score in assay [4] is -1.06 (inactive).
Regarding `CC(C)N1C(=O)c2ccccc2[C@](C)(C(=O)NCCN2CCOCC2)[C@@H]1c1ccc(CO)cc1`, the composite z-score in assay [1] was 0.24; in [2], -0.0879; in assay [3], 0.987; in [5], -0.499; in [6], -0.608; in assay [7] it was -1.13. The values for the composite z-score in assay [8], in assay [9] and in assay [10] were -0.115, -0.75 and 0.503, respectively. Further, in [4], the z-score is 0.0672 (inactive).
With `CO[C@H]1O[C@H](CO)[C@@H](OC(=O)Nc2cccc(F)c2)[C@H](OC(=O)Nc2ccccc2)[C@@H]1OC(=O)Nc1ccccc1`, the composite z-score in assay [1] was found to be 0.931; in assay [2] it was 0.433; in assay [3] it was 0.824; in [5], 1.35; in assay [6], 1.28; in assay [7] it was 0.397. In addition, the composite z-score in [8] was 1.2; in assay [9], -0.259; in assay [10] it was 0.489. The z-score in [4] was -1.24 (inactive).
Take `CC(CO)N1C(=O)[C@@H]2C3C(=O)OCCC/C=C\[C@H]3OC23C=CCN(C(C)(C)C)C(=O)[C@@H]13` (stereo not given in full): the composite z-score in assay [1] was 0.205; in assay [2], -0.349; in assay [3] it was -0.522; in [5] it was 0.259; in [6] it was -0.0474; in [7], -0.325. Also, the composite z-score in assay [8] is 0.0856; in [9], 0.113; in assay [10] it was 0.0635. Further, the z-score in [4] was 0.742 (inactive).
For the molecule `C=C(CC1([C@@H](NP(=O)(c2ccccc2)c2ccccc2)[C@H]2C[C@@H]2CCCC)CC1)c1ccccc1`, the composite z-score in [1] worked out at 0.339; in assay [2], 0.786; in [3], 0.994; in assay [5], 0.0431; in [6], 0.014; in assay [7], 0.243. The composite z-score in assay [8] amounted to 0.438; in assay [9], 0.104; in assay [10], 0.705. In addition, the z-score in [4] was -2.51 (inactive).
Regarding `COCCCNC(=O)[C@@]1(C)c2ccccc2C(=O)N(C(C)C)[C@H]1c1ccc(CO)cc1`, the composite z-score in assay [1] is 0.572; in assay [2], 0.174; in assay [3], 0.343; in assay [5], 0.555; in assay [6], 0.497; in assay [7], 0.517. For the same molecule, the composite z-score was found to be 0.861 in [8], 0.888 in assay [9] and 0.531 in [10]. The z-score in assay [4] was -0.373 (inactive).
For the molecule `COc1ccc([Si](C)(C)[C@H]2[C@H](CC(=O)N3Cc4ccccc4C[C@H]3CO)O[C@@]3(C(=O)N(Cc4cccc(N5CCC5=O)c4)c4ccccc43)[C@@H]2C)cc1`, the composite z-score in [1] is 1.31; in assay [2] it was -0.293; in assay [3], -0.325; in assay [5] it was 1.05; in [6], 0.716; in [7], 1.19. Moreover, the composite z-score in assay [8] amounted to 1.42; in [9], 1.26; in assay [10], 0.962. Also, the z-score in assay [4] is -0.205 (inactive).
In the case of `CCCCC(CC)C(O)C1C=CC2C(=O)N(Cc3ccccc3)C(=O)C2N1n1cnnc1` (stereo not given), the composite z-score in assay [1] is -0.503; in assay [2], 0.197; in assay [3], 0.552; in assay [5] it was -0.0566; in [6], -0.0058; in [7], -0.286. The composite z-score in [8] was 0.0568; in assay [9], -0.691; in assay [10], 0.82. Moreover, the z-score in assay [4] was -0.44 (inactive).
Consider `COC(=O)[C@@]1(Cc2ccc(F)cc2)[C@H]2c3cc(C(=O)N4CCCC4)n(Cc4ccc(S(C)(=O)=O)cc4)c3C[C@H]2CN1C(=O)c1ccccc1`, for which the composite z-score in assay [1] was determined as 1.2; in assay [2] it was 1.14; in [3], 0.949; in assay [5], 0.598; in assay [6] it was 0.108; in assay [7], 0.771. The composite z-score in assay [8] amounted to 0.473; in assay [9] it was 0.328; in assay [10], 1.38. The z-score in assay [4] was -0.501 (inactive).
With `CC(C)=CCN[C@H](CO)c1ccccc1`, the composite z-score in assay [1] is 0.38; in [2], -0.274; in assay [3], -0.235; in assay [5] it was 0.795; in assay [6], -0.366; in [7], 0.149. For the same molecule, the composite z-score in assay [8] was found to be 0.576; in [9], 0.749; in [10], 1.01. The z-score in assay [4] is -0.795 (inactive).

Values taken from PubChem BioAssay.
